Bioassay records as filed in PubChem.
PKA-R2B activ: PKA-R2B complex activation. PKA-R2B holoenzyme dissociation, Cy5-IP20 fluorescence polarization; R2B truncated from residue 108, S112A mutant; 0% DMSO only, 100% 113 µM cGMP. activation, % at 11.4 µM. 340,000 tested, 0.079% active;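 active = activation above a cutoff set at the mean over all compounds plus 3 SD, cut at about 18% in these data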;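 also: higher means more holoenzyme dissociation and a rise in polarization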
Rpn11 block: inhibitors of human proteasome Rpn11 | O00487 | human 26S proteasome, Ub4-pepOG fluorescence polarization; 20S core pre-blocked with epoxomicin | calls only at 20 µM | 360,000 tested, 0.59% active | AID 588493;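 active = inhibition at 20 µM, scaled to each plate's controls, above about 33%, limit read from the data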
Target sequence (O00487 whole entry, looked up): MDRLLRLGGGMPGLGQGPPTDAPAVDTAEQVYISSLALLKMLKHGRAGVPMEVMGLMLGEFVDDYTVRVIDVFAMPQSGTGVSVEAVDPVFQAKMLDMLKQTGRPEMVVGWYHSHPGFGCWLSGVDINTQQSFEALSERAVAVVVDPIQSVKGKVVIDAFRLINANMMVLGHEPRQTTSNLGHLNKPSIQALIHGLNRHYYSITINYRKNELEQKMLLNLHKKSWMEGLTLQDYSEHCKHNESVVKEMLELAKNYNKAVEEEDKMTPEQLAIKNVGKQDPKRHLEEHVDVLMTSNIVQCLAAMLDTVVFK
PKA-R1A act: activators of PKA-R1A complex; activation, % at 11.4 µM; PKA-R1A dissociation, Cy5-IP20 fluorescence polarization; scaled: DMSO 0%, 113 µM cGMP 100%; 340,000 tested, 0.083% active;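 active = percent activation above the mean of all tested compounds plus 3 SD, cut at about 19% in these data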;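 also: higher means more PKAc released from R1A so a rise in polarization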
Neddylation inh: inhibitors of human cullin neddylation | P61081+Q13564 | TR-FRET cullin neddylation, biochemical | inhibition, % at 25 µM | 360,000 tested, 0.58% active | AID 651699; in the data active = inhibition above about 36%
R2B FP artifact: counter-screen for PKA-R2B activators: fluorescence polarization artifacts. shares compounds with PKA-R2B activ. FP artifact counterscreen. activation, % at 11.4 µM. 270 tested, 6% active; in the data active = activation above about 20%;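 also: Cy5 labelled IP20 peptide probe with compound but no PKA protein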
PKA-R2B confirm: PKA-R2B complex activation, confirmation. shares compounds with PKA-R2B activ. activation, % at 11.4 µM. fluorescence polarization. 270 tested, 9% active; in the data active = activation above about 19%
Hits are given with their value; - = inactive; . = not tested or not shown. Sampled rows, rich in hits. Any-hit rate of the full collection: about 1.3%.

SMILES	PKA-R2B activ	Rpn11 block	PKA-R1A act	Neddylation inh	R2B FP artifact	PKA-R2B confirm
COc1ccc(OC)c(C(=O)NC(CC(N)=O)c2ccc(N3CCN(c4ccccn4)CC3)c([N+](=O)[O-])c2)c1 (stereo not drawn)	21	-	-	-	-	-
Cc1ccc(N2C(=O)C3ON(c4ccccc4)C(c4ccncc4)C3C2=O)cc1 (stereo not drawn)	20	-	-	-	-	-
CCOC(=O)C(=CNc1ccc(C(F)(F)F)cc1)C(=O)OCC	-	-	-	-	.	.
Cc1cccc(C(=O)OCC(=O)N2CCCCCC2)c1C	-	-	-	-	.	.
CCOc1ccc(NC(=O)CN2C(=O)NC3(CCCCCC3)C2=O)cc1	20	-	-	-	-	-
COc1ccc(C(=O)NC2CCCc3ccccc32)cc1[N+](=O)[O-] (stereo not drawn)	-	-	-	-	.	.
O=C(Cc1nc2ccccc2[nH]1)c1ccc(Br)cc1	-	-	-	-	.	.
Cn1nc(C(F)(F)F)c(C(=O)Nc2ccc(F)cc2)c1Cl	20	-	-	-	-	-
COc1ccc(CC(=O)OCC(=O)NC2CCCCC2)cc1OC	18	-	-	-	-	-
Cc1ccc(C(=O)N2CCN(S(=O)(=O)c3ccc(C)c([N+](=O)[O-])c3)C2)cc1	-	-	-	-	.	.
CCOc1ccc(C2=Nc3ccc(Br)cc3C(c3ccc(N4CCOCC4)cc3)=NN2)cc1	-	-	-	.	.	.
Cc1ccccc1/C(N)=N/OC(=O)c1cccs1	-	-	-	-	.	.
CCN(CC)S(=O)(=O)c1ccc2c(c1)oc(=O)n2CC(=O)NC1CCCCC1	-	-	-	-	.	.
Cc1nc(NC(=O)COC(=O)c2cccs2)c(Cl)cc1Cl	-	-	-	-	.	.
COC(=O)N/N=C/c1cn(CCOc2ccccc2)c2ccccc12	20	-	-	-	-	-
CC1=NN(c2nc(-c3ccc(Cl)cc3)cs2)C(=O)C1	20	-	-	-	-	-
S=C(Nc1ccc(Cl)cc1)c1nc2ccccc2s1	-	-	-	-	.	.
Cc1cccc2c(N)c3c(nc12)N(C)CC3	-	-	-	-	.	.
COc1cccc(CNC(=O)CCSCc2ccccc2F)c1	20	-	-	-	-	-
CN(C)S(=O)(=O)c1ccc(S(=O)(=O)NCc2cccs2)cc1	25	-	-	-	-	-
CC(C)[C@H](NC(=O)OC(C)(C)C)c1cc(C(=O)N[C@@H](C)c2ccccc2)c(N)s1	.	.	.	-	.	.
OC[C@@H]1CN(Cc2ccco2)C[C@H](n2cnc3c(NCc4ccncc4)ncnc32)O1	.	-	.	-	.	.
OCC[C@@H]1C[C@@H](O)[C@H](O)[C@@]2(Cc3ccccc3CCO2)O1	21	-	-	-	-	-
Cc1ccc(C)c(-n2c(SCC(=O)NC(C(=O)O)C(C)C)nnc2-c2cccc(Cl)c2)c1 (stereo not drawn)	-	-	-	-	.	.
O=C(COC(=O)CCNS(=O)(=O)c1ccccc1)NC1CC1	19	-	-	-	-	-
SMILES	PKA-R2B activ	Rpn11 block	PKA-R1A act	Neddylation inh	R2B FP artifact	PKA-R2B confirm
Cn1cnc(S(=O)(=O)Nc2cc(C(F)(F)F)ccc2N2CCOCC2)c1	20	-	-	-	-	-
COc1cccc(Nc2nc(NCCO)nc(N3CCCC3)n2)c1	22	-	-	-	-	-
COc1cc(OC)cc(-c2c(-c3cccs3)c3cc(Br)ccc3n2C)c1	20	-	-	-	-	-
CCc1ccc(C2C(C#N)=C(N)SC(N)=C2C#N)cc1	-	.	-	-	.	.
CCC1NC(=O)c2cc(S(N)(=O)=O)c(Cl)cc2N1 (stereo not drawn)	21	-	-	-	-	-
COc1ccc(NS(=O)(=O)c2cc(NC(=O)c3ccccc3F)ccc2N2CCCC2)cc1	19	-	-	-	-	-
COc1ccc(/C=N/NC(=O)CCOc2ccccc2C)cc1OC	-	-	-	-	.	.
Cc1onc(-c2ccccc2)c1C(=O)Nc1ccc(Br)cc1Cl	19	-	-	-	-	-
COC(=O)[C@@H](NC(=O)c1ccc(OC2CCN(Cc3ccccn3)CC2)cc1)C(C)C	20	-	-	-	-	-
COCCN1C=C2C(=O)C(C)(OC(=O)CCC(=O)OC)C(=O)C=C2C=C1C1CC1 (stereo not drawn)	20	-	-	-	-	-
